Screening data deposited in PubChem BioAssay by several laboratories.
Shown are actives, neighbours in structure and some others; about 3.1% of the full set was active somewhere.
CF NFkB block = inhibitors of PAF-induced NF-kB signaling, primary screen, cell-based, GFP fluorescence, uHTS | KKLEB NF-kB-GFP reporter, GFP fluorescence overnight | inhibition, % at 5 µM | 360,000 compounds, 0.86% hits | AID 588850, 2011;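 active = at least 50% inhibition at 5 µM, scaled per plate between neutral and stimulator controls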;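 also: PAF is a Pseudomonas aeruginosa culture filtrate used as stimulus; plate controls were PAF-stimulated DMSO wells for no effect and unstimulated DMSO wells for full effect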
MITF TRPM1 inh = inhibitors of MITF-dependent TRPM1 promoter reporter, primary screen, cell-based, SK-MEL-5, single point, luciferase; SK-MEL-5 TRPM1 promoter luciferase, 24 h; inhibition, % at 12.5 µM; 330,000 compounds, 0.83% hits;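 active = mean inhibition across replicates of 60% or more, whatever share of single replicates reaches that level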
Peg3 prom inh = Peg3 promoter-driven luciferase inhibitors, primary screen, cell-based, HeLa, luciferase luminescence | HeLa PEG-Prom luciferase reporter, overnight | 360,000 compounds, 1.7% hits | inhibition, % at 20 µM;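 active = inhibition of at least 50% at 20 µM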
HIF-2a block = HIF-2a reporter inhibitors, primary screen, luminescence, 786-0 RCC cells; 786-0 RCC cells HIF-2a reporter, luciferase luminescence, overnight; inhibition, % at 18.8 µM; 360,000 compounds, 0.72% hits; AID 624352, 2012;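 active = inhibition of the luminescence signal of 40% or more relative to plate controls, in a single-dose primary screen at 18.75 µM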
ABHD5-PLIN5 inh = ABHD5-PLIN5 interaction inhibitors, primary screen, cell lysate, split luciferase complementation, luminescence; Split G. princeps luciferase complementation, 4 h; inhibition, % at 4 µM; 360,000 compounds, 0.78% hits; AID 602281, 2012;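 active = inhibition above the mean inhibition across every tested compound plus 3 SD, cut at about 22% in these data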;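 also: 0% = DMSO only wells and the 100% control is not disclosed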
Target sequence (Q00G26 whole entry, looked up): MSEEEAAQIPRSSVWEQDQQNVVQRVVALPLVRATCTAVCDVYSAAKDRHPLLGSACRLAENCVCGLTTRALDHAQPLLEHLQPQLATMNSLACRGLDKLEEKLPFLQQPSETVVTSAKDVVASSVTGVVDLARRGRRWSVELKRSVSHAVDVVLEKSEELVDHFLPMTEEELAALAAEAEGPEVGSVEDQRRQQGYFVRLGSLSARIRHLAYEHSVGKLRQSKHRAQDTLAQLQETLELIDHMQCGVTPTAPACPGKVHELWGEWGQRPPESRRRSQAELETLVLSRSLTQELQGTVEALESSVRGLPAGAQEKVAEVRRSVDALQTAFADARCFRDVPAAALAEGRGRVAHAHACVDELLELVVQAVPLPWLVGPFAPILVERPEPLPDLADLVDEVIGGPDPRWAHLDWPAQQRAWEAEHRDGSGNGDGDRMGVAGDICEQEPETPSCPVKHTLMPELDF
Target sequence (Q8WTS1 whole entry, looked up): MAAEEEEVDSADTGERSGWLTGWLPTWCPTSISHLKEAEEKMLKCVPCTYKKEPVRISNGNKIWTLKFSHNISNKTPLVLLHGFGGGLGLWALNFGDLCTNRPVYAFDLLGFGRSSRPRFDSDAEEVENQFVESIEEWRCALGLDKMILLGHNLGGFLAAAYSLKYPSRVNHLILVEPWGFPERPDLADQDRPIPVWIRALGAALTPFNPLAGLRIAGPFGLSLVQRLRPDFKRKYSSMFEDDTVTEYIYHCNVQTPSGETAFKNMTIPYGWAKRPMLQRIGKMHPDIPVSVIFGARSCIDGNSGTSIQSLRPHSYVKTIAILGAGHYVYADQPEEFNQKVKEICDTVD
KKLEB tox = cytotoxicity in KKLEB CF airway cells, primary screen, cytotoxicity control for CF NF-kB inhibitor project, cell-based, uHTS, fluorescence assay plates. AID 602141, 2011. KKLEB CF airway cells viability, ATPlite luminescence, overnight; hits give low values; cells stimulated with P. aeruginosa culture filtrate. 360,000 compounds, 0.36% hits. activity change (cytotoxicity), % at 5 µM;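 active = corrected activity change at or below -50% at 5 µM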
ABHD5-PLIN5 conf = ABHD5-PLIN5 interaction inhibitors, confirmation, biochemical, luminescence; shares compounds with ABHD5-PLIN5 inh; inhibition, % at 4 µM; 2,200 compounds, 67% hits; in the data active = inhibition above about 23%;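 also: 0% = DMSO vehicle wells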
HNF4 split-luc = HNF4 dimerization inhibitors, counter-screen for ABHD5-PLIN5 interaction inhibitor project, biochemical, split-luciferase complementation, luminescence. inhibition, % at 4 µM. shares compounds with ABHD5-PLIN5 inh. 2,200 compounds, 77% hits;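 active = mean inhibition across replicate wells exceeding the computed hit threshold, cut at about 13% in these data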;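 also: light from luciferase halves that rejoin when HNF4 fusion proteins dimerize; 0% = DMSO only wells and the 100% control is not given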
An asterisk follows results filed as active; x = no result shown.

SMILES | CF NFkB block | MITF TRPM1 inh | Peg3 prom inh | HIF-2a block | ABHD5-PLIN5 inh | KKLEB tox | ABHD5-PLIN5 conf | HNF4 split-luc
O=C(O)c1cccc(S(=O)(=O)Nc2ccc3oc(=O)sc3c2)c1 | 0 | -4 | 4 | 8 | 63* | 12 | -40 | 42*
CCOc1ccc(CN2CCN(CCCc3ccccc3)CC2CCO)cc1 (stereo not given) | 6 | 2 | 7 | 11 | 3 | 3 | x | x
Cc1ccc(/C=[N+](\[O-])c2ccccc2C)o1 | 3 | -2 | 7 | 5 | 23* | 2 | 2 | 11
CC(C)(C)NC(=O)C(c1cccc2ccccc12)n1c(=O)c(-c2ccco2)nc2ccccc21 (stereo not given) | x | x | x | 9 | 67* | x | 69* | 13*
O=C1/C(=C\c2cccnc2)CCc2ccccc21 | 27 | -12 | -20 | -4 | 14 | 4 | x | x
Cc1ccc(C)c(/C=C/C(=O)c2ccccc(=O)c2O)c1 | -17 | 30 | 17 | 72* | 30* | -11 | 56* | 35*
O=C(CCn1cccn1)Nc1ccc(-c2ccno2)cc1 | -35 | -26 | -60 | -109 | 0 | 32 | x | x
CCOC(=O)N1CCN(C(=O)c2c(N)no[n+]2[O-])CC1 | 15 | -15 | 15 | 18 | -7 | 6 | x | x
COc1cccc(C(=O)CC(C#N)c2ccc(F)cc2)c1 (stereo not given) | 12 | 10 | 10 | -2 | 5 | -5 | x | x
CC(=O)n1cc([C@H]2C=C(C(=O)N3CCOCC3)O[C@@H](OCCCCO)C2)c2ccccc21 | -11 | -1 | -6 | 14 | 6 | -4 | x | x
CC(C)C[C@@H]1CN=C(N)N1C[C@@H]1CCCN1C[C@H](C)N1C[C@@H](Cc2ccccc2)N(CCc2ccc(Cl)c(Cl)c2)C1=N | -2 | -6 | 3 | 3 | 27* | -10 | 14 | 2
Cc1nc(Cl)c(C(=O)NCc2ccccc2)c(C)c1[N+](=O)[O-] | 11 | -1 | 10 | 8 | -2 | -8 | x | x
CCc1nn(C(C)C(=O)NCc2cccc(OC)c2)c(=O)c2cc3occc3n12 (stereo not given) | -36 | 14 | 4 | 8 | 2 | 19 | x | x
Cc1ccc(C(=O)/C=C/C(=O)O)cc1 | 8 | -9 | 8 | 6 | 93* | -12 | 95* | 106*
CC(=O)Nc1ccc(C(=O)/C=C/c2ccco2)cc1 | 13 | -17 | -58 | -34 | 29* | -11 | 52* | 57*
CN(C)CCOC1(Cc2ccc(F)cc2)CCC(C(C)(C)C)CC1 (stereo not given) | 9 | 37 | 8 | -3 | 25* | 15 | 33* | 5
COC(=O)C(C)N(C(=O)c1ccc(C(=O)c2ccccc2)cc1)c1c(C)cccc1C (stereo not given) | 13 | -4 | 35 | 3 | 0 | -3 | x | x
C(=C\c1ccccc1)/CSc1nnc(-c2cnccn2)n1Cc1ccco1 | 3 | 3 | 13 | 9 | 37* | 11 | 19 | 29*
O=C(Nc1ccc(N2CCCCCC2)cc1)c1ccccc1Cl | 17 | -19 | -190 | -297 | -7 | -16 | x | x
C=CCC[C@@H](Cc1ccc(F)cc1)C(=O)OC[C@@H](NC(=O)[C@@H](CC=C)CC(=O)N(CCO)Cc1ccccc1)c1ccccc1 | 13 | 8 | 38 | 17 | 2 | -2 | x | x
CC(=O)c1cccc(NC(=O)C(C)Sc2nnc3ccccn23)c1 (stereo not given) | -15 | x | 4 | -2 | -7 | -1 | x | x
C(=C\c1ccco1)/C1=NN(c2ccccc2)C(c2ccco2)C1 (stereo not given) | 2 | -19 | -73 | -186 | 34* | -7 | 27* | 18*
Cc1nn(C(C)C(=O)NC2CCC(C)CC2)c(=O)c2nn(-c3ccccc3)c(C)c12 (stereo not given) | -23 | -19 | -155 | -101 | -1 | -1 | x | x
